About 83,000 compounds went through this panel and 20% of them were active in at least one assay; those are over-represented in the sample as a whole.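 Percent growth is the endpoint: 0 to 100 indicates growth inhibition (40 means 60% inhibition), 0 means no net growth, and negative values indicate cell death.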 Unmarked numbers belong to inactive results. Calls of active or inactive are those of the source. Rule for the calls: active = growth percent below 10; inactive = the rest.
Columns and labels:
Test in all cases: NCI-60 one-dose screen, 48 h (100 = growth as untreated, 0 = no growth, -100 = all killed)
Conditions in all cases: 10 µM unless noted
[1] = test system: SR leukemia
[2] = test system: RPMI-8226 leukemia
[3] = test system: OVCAR-8 ovarian
[4] = test system: OVCAR-5 ovarian
[5] = test system: OVCAR-4 ovarian
[6] = test system: SK-OV-3 ovarian
[7] = test system: IGROV1 ovarian
[8] = test system: OVCAR-3 ovarian
[9] = test system: HS 578T breast
[10] = test system: NCI/ADR-RES ovarian
[11] = test system: T-47D breast
[12] = test system: BT-549 breast
[13] = test system: MDA-MB-435 melanoma
[14] = test system: SW-620 colon
[15] = test system: MCF7 breast
[16] = test system: HCT-116 colon
[17] = test system: HCC-2998 colon
[18] = test system: KM12 colon
[19] = test system: MDA-MB-468 breast

Row | SMILES | growth [1] | growth [2] | growth [3] | growth [4] | growth [5] | growth [6] | growth [7] | growth [8] | growth [9] | growth [10] | growth [11] | growth [12] | growth [13] | growth [14] | growth [15] | growth [16] | growth [17] | growth [18] | growth [19]
1 | CC1(c2cc3cc(Cl)ccc3oc2=O)NC(=O)c2c(/C=C/C(=O)OC3CC4CCC3(C)C4(C)C)cccc2N1 (configuration not stated) | 42.2% | 22% | 70.4% | 80.6% | 54.4% | 66.1% | 76.1% | 69% | 72.8% | 64% | 24.4% | 59.3% | 81% | 73% | 37.4% | 40.4% | 82.6% | 64.8% | -6.79% (active)
2 | COC1=C[C@]23CCC(=O)N2CCc2cc4c(cc2[C@@H]3[C@@H]1OC(=O)[C@H](C)O)OCO4 | -11.9% (active) | -17.9% (active) | 29.1% | 46.4% | 13.1% | 23.5% | 20% | -2.32% (active) | 53.9% | 74.6% | 42.4% | 2.51% (active) | 34.6% | 13.6% | -5.57% (active) | 1.88% (active) | -29.9% (active) | 18.9% | -17% (active)
3 | COc1cc2oc(-c3cccc(C(=O)Nc4ccc(Cl)cc4)c3)cc(=O)c2c(OCCNC(=O)[C@H](CCC(=O)OC(C)(C)C)NC(=O)OC(C)(C)C)c1OC | 72.9% | 78.1% | 100% | 107% | 93% | 102% | 89.9% | 110% | 92.6% | 91.5% | 78.7% | 100% | 100% | 112% | 83% | 95.6% | 118% | 102% | 105%
4 | C=C1CCC2C3(C)COC(c4cccc(F)c4)OC3CCC2(C)C1C/C=C1/C(=O)OCC1O (configuration not stated) | 9.74% (active) | 10.5% | -52.2% (active) | 22.1% | -0.215% (active) | 60.5% | -24% (active) | -71.8% (active) | 15.9% | -18% (active) | -5.25% (active) | -82.2% (active) | -10.3% (active) | -63% (active) | -7.05% (active) | -73.8% (active) | -51% (active) | -27.8% (active) | -35.2% (active)
5 | C#CCOc1ccc(/C=N/Nc2nc(-c3cc4cc(Br)ccc4oc3=O)cs2)cc1OC | 80.2% | 68.2% | 65.7% | 73.9% | 47.8% | 25.7% | 83.1% | 87.3% | 86.8% | 63.8% | 51.1% | 48.5% | 78.7% | 77.6% | 41.9% | 71.5% | 39.6% | 51.1% | 26.8%
6 | O=C(c1ccccc1)c1ccc2nc(-c3ccc(F)cc3)[nH]c2c1 | 27.9% | 43.1% | 83.3% | 41.5% | 49.5% | 74% | 45.9% | 32.6% | 65.1% | 58.3% | 47.5% | 40.1% | 57.6% | 28.2% | 35.9% | 41.7% | 91% | 65% | 42.8%
7 | CN(C)c1ccnc(CNCCSC2(c3ccc(C(F)(F)F)cc3)c3ccccc3C=Cc3ccccc32)c1 | -53% (active) | -48.9% (active) | -77.2% (active) | 1.89% (active) | 13% | 8.64% (active) | 9.31% (active) | -40.5% (active) | -18% (active) | -73.6% (active) | -60.8% (active) | -6.19% (active) | -78.3% (active) | -82.8% (active) | -89.2% (active) | -37.8% (active) | -93.9% (active) | -31.5% (active) | -57.7% (active)
8 | Cc1ccc(C2CC(c3ccc(S(=O)(=O)NCCNc4nc(Nc5ccc(F)cc5)nc(N(C)C)n4)cc3)=Nc3c(N)nc(N)nc3N2)cc1 (configuration not stated) | -6.57% (active) | 6.3% (active) | 52% | 92.6% | 53.2% | 101% | 69.8% | 67.5% | 65.2% | 88.9% | 53% | 58% | 55.2% | 54.1% | 18.7% | 27.2% | 32.4% | 40.9% | -12.8% (active)

Reference: PubChem BioAssay (NCI)
